For four compounds, outcome and AC50 results are on record in PubChem BioAssay (EPA / NIEHS).

Results filed as inconclusive are left out. Activity calls are given as the source filed them. How the source made its calls, unless noted: active means hit-call score of the fitted dose curve at least 0.9, where 1 is the maximum; inactive means score below 0.9.

In general, AC50 refers to the concentration giving half of the maximal activity seen.

A short description of experiment [1]: ATG_CRE_CIS: Attagene CIS-FACTORIAL HepG2 Assay for human cAMP Responsive Element (CRE) binding protein 3 (AID 2282926). The settings on record: HepG2 CRE cis-reporter, Attagene multiplexed mRNA; actives raise or lower the signal. In outline: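 Induced reporter mRNA from a CRE cis element, measured in HepG2 among many multiplexed units at 24 h. Detection used RT-PCR plus capillary electrophoresis of fluorescent fragments; DMSO served as negative control.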

A short description of experiment [2]: ATG_CMV_CIS: Attagene CIS-FACTORIAL HepG2 Assay for human CMV (Internal Marker) (AID 2282928).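 Further: endpoint acts as a background internal control marker rather than a target.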 The settings on record: HepG2 CMV promoter reporter, transcription factor profiling; actives raise or lower the signal. In outline:
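Readout: fluorescent reporter cDNA fragments separated by capillary electrophoresis after RT-PCR and HpaI cut. Cells: HepG2 carrying transfected cis-promoter reporter constructs, dosed 24 h. Endpoint serves as background internal-marker control, fit bidirectionally versus DMSO.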

The target in experiment [3] is Aryl hydrocarbon receptor (Homo sapiens) (UniProt P35869). As to the kind of experiment: ATG_Ahr_CIS: Attagene CIS-FACTORIAL HepG2 Assay for human Aryl Hydrocarbon Receptor (Ahr) (AID 2282930). The settings on record: HepG2 AhR cis-factorial reporter transcription; actives raise or lower the signal. In outline:
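Read-out: reporter mRNA quantified by RT-PCR with fluorescent primer extension and capillary electrophoresis. Human HepG2 liver cells carried transfected cis-promoter reporter units and were exposed to chemical for 24 h; gain or loss fitted relative to DMSO.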

The nature of experiment [4]: ATG_AP_1_CIS: Attagene CIS-FACTORIAL HepG2 Assay for human Activator Protein 1 (AP-1) (AID 2282931). The settings on record: HepG2 Attagene cis-factorial AP-1 reporter mRNA; actives raise or lower the signal. In outline:
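HepG2, transient cis-reporter transfection; 24 h; readout RT-PCR/CE fluorescence; DMSO baseline, gain and loss fitted.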

A short description of experiment [5]: ATG_BRE_CIS: Attagene CIS-FACTORIAL HepG2 Assay for human Bone Morphogenetic Protein (BMP) Response Element (BRE) (AID 2282933). The settings on record: HepG2 BMP response element reporter, Attagene transcription factor profiling; actives raise or lower the signal. In outline:
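Read-out: reporter mRNA induction quantified by RT-PCR and capillary electrophoresis after 24 h chemical exposure of transfected HepG2 cells. Endogenous factor activity on the BMP response element; gain or loss fitted against DMSO baseline.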

Experiment [6] has as its target Hepatocyte nuclear factor 3-beta (Homo sapiens) (UniProt Q9Y261). Nature of the experiment: ATG_FoxA2_CIS: Attagene CIS-FACTORIAL HepG2 Assay for human Forkhead box A2 (FOXA2) (AID 2282942). The settings on record: HepG2 cis-reporter transcription factor activity, 24 h; actives raise or lower the signal. In a few lines: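 24 h dosing of HepG2 bearing cis-reporter constructs; mRNA readout by RT-PCR/CE fluorescence; bidirectional fit, DMSO baseline.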

Experiment [7] in a line: ATG_FoxO_CIS: Attagene CIS-FACTORIAL HepG2 Assay for human Forkhead box O (FoxO) (AID 2282943). To be noted: HepG2 Attagene cis-reporter, FoxO element, mRNA; actives raise or lower the signal. In outline:
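Read-out: fluorescence of 6-FAM-labelled reporter cDNA fragments resolved by capillary electrophoresis. Transiently transfected HepG2 cells were dosed for 24 h; activity fitted in both directions relative to DMSO controls.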

Experiment [8] can be described thus: ATG_GATA_CIS: Attagene CIS-FACTORIAL HepG2 Assay for human GATA Binding Protein (AID 2282944). To be noted: HepG2 GATA cis-element reporter, Attagene multiplex mRNA; actives raise or lower the signal. In a few lines:
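Read-out: fluorescent reporter mRNA fragments resolved by capillary electrophoresis after RT-PCR. Human liver HepG2 cells carried transiently transfected cis-regulated reporter constructs; chemicals incubated 24 h; gain or loss of signal fitted relative to DMSO.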

Experiment [9] deals with Hypoxia-inducible factor 1-alpha (Homo sapiens) (UniProt Q16665). Nature of the experiment: ATG_HIF1a_CIS: Attagene CIS-FACTORIAL HepG2 Assay for human Hypoxia Inducible Factor 1 (HIF1A) (AID 2282951). The settings on record: HepG2 Attagene cis-factorial HIF1a reporter transcription; actives raise or lower the signal. In outline: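 After 24 h chemical exposure of reporter-transfected HepG2 cells, reporter cDNA was PCR-amplified, labelled by 6-FAM primer extension (2 min 95 C, 20 s 68 C, 10 min 72 C), HpaI-cut (2 h, 37 C) and analysed by CE.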

The target of experiment [10] is Hepatocyte nuclear factor 6 (Homo sapiens) (UniProt Q9UBC0). As to the kind of experiment: ATG_HNF6_CIS: Attagene CIS-FACTORIAL HepG2 Assay for human Hepatocyte Nuclear Factor 6 (HNF6) (AID 2282952). The settings on record: HepG2 Attagene cis-factorial HNF6 reporter transcription; actives raise or lower the signal. In a few lines: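 First, HepG2 cells were transfected with the multiplexed cis reporter library and dosed with chemical for 24 h. Next, RNA was reverse-transcribed, PCR-amplified and fluorescently labelled. Finally, HpaI-digested fragments were read by capillary electrophoresis.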

Experiment [11] has as its target Heat shock factor protein 1 (Homo sapiens) (UniProt Q00613). Nature of the experiment: ATG_HSE_CIS: Attagene CIS-FACTORIAL HepG2 Assay for human Heat Shock Transcription Factor 1 (HSE) (AID 2282953). The settings on record: HepG2 HSE cis-reporter, Attagene RNA transcription; actives raise or lower the signal. In a few lines:
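Read-out: fluorescence of reporter-specific RT-PCR fragments separated by capillary electrophoresis. HepG2 carrying transfected cis-element reporter units; 24 h dosing; activity fitted in both directions relative to DMSO baseline.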

Experiment [12] can be described thus: ATG_MRE_CIS: Attagene CIS-FACTORIAL HepG2 Assay for human Metal Responsive Element (MRE) (AID 2282954). To be noted: HepG2 MRE cis-reporter transcription, Attagene multiplex; actives raise or lower the signal. In a few lines: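 RT-PCR/capillary electrophoresis readout of reporter mRNA, 24 h post-dosing, in HepG2 cells transfected with multiplexed cis-regulated reporter constructs. Gain or loss of signal fitted bidirectionally against DMSO baseline.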

Experiment [13] concerns the target Paired box protein Pax-6 (Homo sapiens) (UniProt P26367). Nature of the experiment: ATG_Pax6_CIS: Attagene CIS-FACTORIAL HepG2 Assay for human Paired Box 6 (PAX6) (AID 2282956). To be noted: HepG2 CIS-FACTORIAL PAX6 reporter transcription, RNA readout; actives raise or lower the signal. In a few lines: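 Readout: reporter transcript fluorescence after RT-PCR and capillary electrophoresis. Cells: HepG2, transiently transfected with cis-regulated MRTUs. Exposure 24 h. Gain or loss of signal fitted bidirectionally relative to DMSO.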

Experiment [14] in a line: ATG_SREBP_CIS: Attagene CIS-FACTORIAL HepG2 Assay for human Sterol Regulatory Element Binding (SREBP) (AID 2282962). To be noted: HepG2 Attagene cis-factorial SREBP reporter, mRNA; actives raise or lower the signal. In outline: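 Readout: fluorescent reporter-transcript peaks resolved by capillary electrophoresis after RT-PCR. Cells were human HepG2 carrying transfected cis-promoter reporter constructs, dosed for 24 h. Gain or loss of signal was fitted against DMSO controls.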

The nature of experiment [15]: ATG_VDRE_CIS: Attagene CIS-FACTORIAL HepG2 Assay for human Vitamin D Receptor Element (VDRE) (AID 2282968). To be noted: HepG2 VDRE cis-reporter transcription, actives raise or lower the signal. In a few lines: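 Transient MRTU transfection of HepG2, 24 h compound exposure. Readout: reporter transcripts via RT-PCR and capillary electrophoresis, fluorescence. Bidirectional fit vs DMSO.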

The nature of experiment [16]: ATG_NRF2_ARE_CIS: Attagene CIS-FACTORIAL HepG2 Assay for human Nuclear Factor Erythroid 2 Related Factor 2 (NFR2) response to Antioxidant Response Elements (ARE) (AID 2282992). To be noted: HepG2 Attagene ARE/NRF2 reporter, transcription factor activity; actives raise or lower the signal. In outline: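 Readout: reporter mRNA quantified by RT-PCR plus FAM-labelled primer extension, HpaI digestion and capillary electrophoresis, 24 h after dosing transfected HepG2 cells. Gain or loss of signal is fitted bidirectionally against DMSO baseline.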

The nature of experiment [17]: ATG_Ets_CIS: Attagene CIS-FACTORIAL HepG2 Assay for human Erythroblast Transformation Specific (ETS) (AID 2282941). The settings on record: HepG2 ETS cis-reporter transcription, actives raise or lower the signal. In a few lines:
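RT-PCR/capillary electrophoresis fluorescence read-out of reporter mRNA; HepG2 transient multi-reporter transfection; 24 h compound exposure; gain or loss of signal fitted bidirectionally relative to DMSO.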

A short description of experiment [18]: ATG_NF_kB_CIS: Attagene CIS-FACTORIAL HepG2 Assay for human Nuclear Factor Kappa B (NF-kB) (AID 2282991). The settings on record: HepG2 Attagene cis-factorial NF-kB reporter mRNA; actives raise or lower the signal. In a few lines:
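Fluorescence of labelled RT-PCR products separated by capillary electrophoresis gives reporter mRNA levels from transfected HepG2 cells exposed 24 h; values are fitted in both directions relative to DMSO.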

Experiment [19] concerns the target Cellular tumor antigen p53 (Homo sapiens) (UniProt P04637). Nature of the experiment: ATG_p53_CIS: Attagene CIS-FACTORIAL HepG2 Assay for human p53 Transcription Factor (AID 2282994). The settings on record: HepG2 p53 cis-element reporter, Attagene mRNA; actives raise or lower the signal. In a few lines:
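Read-out: reporter mRNA by RT-PCR plus capillary electrophoresis with fluorescence detection. Human HepG2 liver cells carried transfected multi-reporter cis-element constructs, dosed 24 h. Gain or loss of signal fitted bidirectionally against DMSO control.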

Experiment [20] can be described thus: ATG_XTT_Cytotoxicity: Cytotoxicity Assessment in the Attagene TRANS-FACTORIAL HepG2 Assay (AID 2283584; active means hit-call score of the fitted dose curve at least 0.9, where 1 is the maximum). In a few lines: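 HepG2 cells transiently transfected with GAL4-UAS multiple reporter units, dosed 24 h; cytotoxicity read by XTT as loss of signal versus DMSO baseline.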

Chain of Heat shock factor protein 1 (Homo sapiens) (Q00613 whole entry, looked up, the tested form may be a part): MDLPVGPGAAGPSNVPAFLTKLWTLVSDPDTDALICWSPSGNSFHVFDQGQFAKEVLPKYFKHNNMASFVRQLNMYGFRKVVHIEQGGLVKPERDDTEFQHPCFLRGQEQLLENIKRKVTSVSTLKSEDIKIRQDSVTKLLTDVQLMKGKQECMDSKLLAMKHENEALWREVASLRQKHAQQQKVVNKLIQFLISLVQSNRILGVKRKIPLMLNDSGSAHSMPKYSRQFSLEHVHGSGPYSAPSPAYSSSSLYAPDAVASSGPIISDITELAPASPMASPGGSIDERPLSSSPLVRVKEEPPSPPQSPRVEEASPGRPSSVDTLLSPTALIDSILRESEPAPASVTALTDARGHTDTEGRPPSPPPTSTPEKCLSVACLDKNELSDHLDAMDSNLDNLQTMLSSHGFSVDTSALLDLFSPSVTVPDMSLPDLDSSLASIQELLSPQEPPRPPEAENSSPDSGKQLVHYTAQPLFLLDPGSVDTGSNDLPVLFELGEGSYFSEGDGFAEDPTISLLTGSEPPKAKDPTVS
Chain of Paired box protein Pax-6 (Homo sapiens) (P26367 whole entry, looked up): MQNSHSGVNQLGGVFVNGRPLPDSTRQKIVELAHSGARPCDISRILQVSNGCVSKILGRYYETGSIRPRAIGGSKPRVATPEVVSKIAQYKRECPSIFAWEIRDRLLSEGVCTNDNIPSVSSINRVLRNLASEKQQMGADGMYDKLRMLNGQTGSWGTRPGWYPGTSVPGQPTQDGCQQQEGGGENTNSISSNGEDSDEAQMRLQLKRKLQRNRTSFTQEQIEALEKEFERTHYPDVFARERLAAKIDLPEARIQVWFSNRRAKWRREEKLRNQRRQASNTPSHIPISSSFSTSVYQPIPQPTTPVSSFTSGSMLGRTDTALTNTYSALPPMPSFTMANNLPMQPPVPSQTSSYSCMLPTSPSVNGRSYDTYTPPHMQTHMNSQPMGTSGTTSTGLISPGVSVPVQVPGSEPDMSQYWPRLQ
Chain of Aryl hydrocarbon receptor (Homo sapiens) (P35869 whole entry, looked up): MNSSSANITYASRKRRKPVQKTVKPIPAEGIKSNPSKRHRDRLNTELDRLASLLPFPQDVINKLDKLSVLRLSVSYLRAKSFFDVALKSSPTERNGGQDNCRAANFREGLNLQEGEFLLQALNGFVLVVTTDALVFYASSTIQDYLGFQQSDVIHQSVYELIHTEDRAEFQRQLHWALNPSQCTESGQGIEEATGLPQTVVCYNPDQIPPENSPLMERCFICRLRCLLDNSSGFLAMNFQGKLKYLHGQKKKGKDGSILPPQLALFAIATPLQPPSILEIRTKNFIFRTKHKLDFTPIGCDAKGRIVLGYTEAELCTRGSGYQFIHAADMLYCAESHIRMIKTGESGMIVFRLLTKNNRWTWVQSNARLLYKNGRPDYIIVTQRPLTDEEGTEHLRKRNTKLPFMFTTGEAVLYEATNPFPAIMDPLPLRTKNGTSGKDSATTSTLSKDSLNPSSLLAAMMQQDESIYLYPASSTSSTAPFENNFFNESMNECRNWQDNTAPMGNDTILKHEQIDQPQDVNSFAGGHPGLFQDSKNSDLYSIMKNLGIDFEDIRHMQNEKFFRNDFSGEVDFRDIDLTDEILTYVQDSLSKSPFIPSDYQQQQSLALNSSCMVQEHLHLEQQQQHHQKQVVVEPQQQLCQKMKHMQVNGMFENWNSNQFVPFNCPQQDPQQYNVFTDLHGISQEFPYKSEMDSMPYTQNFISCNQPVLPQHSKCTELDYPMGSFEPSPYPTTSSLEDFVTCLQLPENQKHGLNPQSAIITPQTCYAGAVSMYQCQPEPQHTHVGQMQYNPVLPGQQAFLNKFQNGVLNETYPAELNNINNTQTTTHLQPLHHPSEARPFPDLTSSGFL
Chain of Hepatocyte nuclear factor 3-beta (Homo sapiens) (Q9Y261 whole entry, looked up): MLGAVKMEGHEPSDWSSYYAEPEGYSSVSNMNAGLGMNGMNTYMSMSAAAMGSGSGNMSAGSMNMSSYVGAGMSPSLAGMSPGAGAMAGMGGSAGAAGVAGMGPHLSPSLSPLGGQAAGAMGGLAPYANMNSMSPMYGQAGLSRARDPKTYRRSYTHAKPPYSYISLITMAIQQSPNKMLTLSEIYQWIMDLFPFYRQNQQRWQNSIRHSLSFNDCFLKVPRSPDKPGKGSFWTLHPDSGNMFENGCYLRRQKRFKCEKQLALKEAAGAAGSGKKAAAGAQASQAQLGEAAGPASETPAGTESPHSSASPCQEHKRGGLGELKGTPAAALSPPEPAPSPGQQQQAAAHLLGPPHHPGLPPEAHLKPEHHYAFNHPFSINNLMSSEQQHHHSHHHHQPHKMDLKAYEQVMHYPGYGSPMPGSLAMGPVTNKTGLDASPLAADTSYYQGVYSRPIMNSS
Chain of Hypoxia-inducible factor 1-alpha (Homo sapiens) (Q16665 whole entry, looked up): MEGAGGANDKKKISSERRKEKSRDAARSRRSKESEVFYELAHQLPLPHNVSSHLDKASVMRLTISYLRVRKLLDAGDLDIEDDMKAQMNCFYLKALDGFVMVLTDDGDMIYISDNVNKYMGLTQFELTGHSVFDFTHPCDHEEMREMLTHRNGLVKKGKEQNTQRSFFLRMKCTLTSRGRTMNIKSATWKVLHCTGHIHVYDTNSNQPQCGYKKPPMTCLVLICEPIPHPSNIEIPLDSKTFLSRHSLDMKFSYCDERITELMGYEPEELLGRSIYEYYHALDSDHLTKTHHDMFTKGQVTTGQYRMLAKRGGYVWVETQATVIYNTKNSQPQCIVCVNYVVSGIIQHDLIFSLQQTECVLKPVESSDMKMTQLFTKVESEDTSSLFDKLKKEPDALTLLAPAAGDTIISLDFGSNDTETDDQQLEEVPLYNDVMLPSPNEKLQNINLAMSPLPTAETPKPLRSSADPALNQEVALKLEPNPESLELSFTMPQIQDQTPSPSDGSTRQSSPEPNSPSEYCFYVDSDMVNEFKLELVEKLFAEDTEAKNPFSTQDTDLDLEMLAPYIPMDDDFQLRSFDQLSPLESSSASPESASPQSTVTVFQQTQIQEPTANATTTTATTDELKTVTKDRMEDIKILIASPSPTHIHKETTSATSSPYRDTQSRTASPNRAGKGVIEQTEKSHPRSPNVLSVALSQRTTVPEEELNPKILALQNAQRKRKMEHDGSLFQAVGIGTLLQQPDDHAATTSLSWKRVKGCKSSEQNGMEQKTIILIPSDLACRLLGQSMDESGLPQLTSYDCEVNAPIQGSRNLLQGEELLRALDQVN
Chain of Hepatocyte nuclear factor 6 (Homo sapiens) (Q9UBC0 whole entry, looked up, the tested form may be a part): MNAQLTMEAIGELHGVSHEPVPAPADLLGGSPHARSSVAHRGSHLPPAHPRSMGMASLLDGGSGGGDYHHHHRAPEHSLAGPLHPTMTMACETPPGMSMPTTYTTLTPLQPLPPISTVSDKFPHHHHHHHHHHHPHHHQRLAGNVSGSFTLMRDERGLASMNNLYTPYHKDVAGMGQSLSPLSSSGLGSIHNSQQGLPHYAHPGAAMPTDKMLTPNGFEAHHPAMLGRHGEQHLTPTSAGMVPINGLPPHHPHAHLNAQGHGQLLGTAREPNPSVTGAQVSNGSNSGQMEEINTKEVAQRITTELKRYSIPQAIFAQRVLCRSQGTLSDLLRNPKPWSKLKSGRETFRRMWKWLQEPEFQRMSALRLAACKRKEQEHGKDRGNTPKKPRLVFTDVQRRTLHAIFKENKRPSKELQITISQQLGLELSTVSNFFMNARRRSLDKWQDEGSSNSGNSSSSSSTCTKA
Chain of Cellular tumor antigen p53 (Homo sapiens) (P04637 whole entry, looked up): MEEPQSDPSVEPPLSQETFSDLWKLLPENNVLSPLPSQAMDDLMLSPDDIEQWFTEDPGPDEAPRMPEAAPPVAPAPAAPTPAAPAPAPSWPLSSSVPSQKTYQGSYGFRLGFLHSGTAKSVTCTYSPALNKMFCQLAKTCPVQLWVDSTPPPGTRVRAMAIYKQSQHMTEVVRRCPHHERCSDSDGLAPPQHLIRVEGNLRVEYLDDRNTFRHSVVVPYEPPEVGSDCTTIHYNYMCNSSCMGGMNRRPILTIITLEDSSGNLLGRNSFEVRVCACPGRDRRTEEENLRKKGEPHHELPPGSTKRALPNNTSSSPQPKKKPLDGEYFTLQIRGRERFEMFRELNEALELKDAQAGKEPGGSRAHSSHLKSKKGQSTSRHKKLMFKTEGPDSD

On to `Nc1c(Cl)c(Cl)c(Cl)c(Cl)c1Cl`, for which the outcome in experiment [1], in experiment [4], in experiment [5], in experiment [6], in [7] and in [8] was inactive. For the same compound, the compound was called inactive in experiment [9], in experiment [10], in experiment [11], in experiment [12], in experiment [13] and in [14]. For the same compound, the compound was classed as inactive in [15]. Also, the figures for the AC50 in [2], in [3] and in experiment [16] were 34.2 µM (active), 31.4 µM (active) and 38.1 µM (active), respectively.
For `CC1CCCC1.[C-]#[O+].[C-]#[O+].[C-]#[O+].[Mn]`, the call in experiment [1], in experiment [2], in experiment [4], in experiment [5], in experiment [17] and in experiment [6] was inactive. The outcome in experiment [7], in experiment [9], in [10], in experiment [11], in experiment [12] and in [13] was inactive. Moreover, the call in experiment [14], in experiment [15], in experiment [18], in experiment [16], in [19] and in experiment [20] was inactive. The AC50 in [3] is 12.5 µM (active).
Take `Oc1ccc(Cl)cc1`: the result in experiment [1], in [2], in experiment [3], in [4], in experiment [5] and in experiment [17] was inactive. Also, the compound was classed as inactive in experiment [6], in [7], in experiment [9], in [10], in experiment [11] and in experiment [12]. For the same compound, the compound was called inactive in experiment [13], in experiment [14], in experiment [15], in [18], in experiment [16] and in [19]. The call in experiment [20] was inactive.
As to `C[N+](C)(C)CC(=O)O`, the outcome in [1], in [2], in experiment [3], in experiment [4], in experiment [5] and in [17] was inactive. Also, the call in experiment [7], in experiment [8], in [10], in [11], in [12] and in [14] was inactive. For the same compound, the compound was classed as inactive in experiment [16] and in experiment [20].
